PubChem BioAssay
This is one part of the list. Results filed as inconclusive are left out. A number with no mark means an inactive call. The source made the active and inactive calls.

What was measured:
[1] = molecular target: Solute carrier family 12 member 5 (Homo sapiens) (UniProt Q9H2X9); assay: retest of KCC2 transport modulators without sodium – cell-based, HEK293 KCC2, thallium flux, secondary assay, confirmation (AID 1713); conditions: FluoZin2 fluorescence, at 10 µM, stronger effect = higher value
[2] = PubChem AID 1714; conditions: HEK293-KCC2 + bumetanide/ouabain, thallium flux FluoZin2; at 10 µM; stronger effect = higher value;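 also: raw slope of fluorescence over initial fluorescence between 10 and 20 s after thallium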
[3] = compound effects on native HEK Tl+ uptake – HEK cells, counterscreen 1, counter-screen for KCC2 modulator project, confirmation (AID 1716;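 active = thallium flux rate significantly above the same plate's solvent-only control wells, beyond their mean plus 3 SD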); conditions: HEK293 parental cells, thallium flux FluoZin2, ouabain; at 10 µM; baseline-ratio fluorescence slope, 10–20 s after thallium
[4] = molecular target: Solute carrier family 12 member 5 (Homo sapiens) (UniProt Q9H2X9); assay: modulation of KCC2 thallium flux in HEK cells – cell-based, ouabain, retest, confirmation (AID 1717;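 active = thallium flux slope beyond 3 SD from same-plate DMSO control mean in most replicates, usually higher, sometimes lower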;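 also: slope of initial-normalized fluorescence between seconds 10 and 20 after thallium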); conditions: HEK293-KCC2, thallium flux FluoZin2 fluorescence, at 10 µM, bidirectional: low = inhibitor, high = activator
[5] = native HEK Tl+ uptake effects, second counter-screen – HEK cells, counterscreen 2, counter-screen for KCC2 modulator project, confirmation (AID 1718;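 active = thallium flux slope above the same plate's solvent-control mean plus 3 SD in both duplicate wells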;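 also: run without ouabain in cells lacking the KCC2 cotransporter; slope of fluorescence scaled to its starting value between 10 and 20 s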); conditions: HEK293 parental, thallium flux FluoZin-2 fluorescence slope; at 10 µM
[6] = molecular target: Solute carrier family 12 member 5 (Homo sapiens) (UniProt Q9H2X9); assay: retest of KCC2 transport modulation, ouabain-free – cell-based, HEK293 KCC2, thallium flux, FluoZin2, secondary assay 2, confirmation (AID 1715;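 active = thallium flux slope more than 3 SD above or below the plate's solvent-only control mean, mostly below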;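 also: raw slope with 0.1% DMSO as baseline and bumetanide as block control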); conditions: HEK293-KCC2, thallium flux FluoZin2 fluorescence; at 10 µM; actives lie on both sides; F/F0 rise rate, 10–20 s post-thallium

Solute carrier family 12 member 5 (Homo sapiens), sequence (Q9H2X9 whole entry, looked up): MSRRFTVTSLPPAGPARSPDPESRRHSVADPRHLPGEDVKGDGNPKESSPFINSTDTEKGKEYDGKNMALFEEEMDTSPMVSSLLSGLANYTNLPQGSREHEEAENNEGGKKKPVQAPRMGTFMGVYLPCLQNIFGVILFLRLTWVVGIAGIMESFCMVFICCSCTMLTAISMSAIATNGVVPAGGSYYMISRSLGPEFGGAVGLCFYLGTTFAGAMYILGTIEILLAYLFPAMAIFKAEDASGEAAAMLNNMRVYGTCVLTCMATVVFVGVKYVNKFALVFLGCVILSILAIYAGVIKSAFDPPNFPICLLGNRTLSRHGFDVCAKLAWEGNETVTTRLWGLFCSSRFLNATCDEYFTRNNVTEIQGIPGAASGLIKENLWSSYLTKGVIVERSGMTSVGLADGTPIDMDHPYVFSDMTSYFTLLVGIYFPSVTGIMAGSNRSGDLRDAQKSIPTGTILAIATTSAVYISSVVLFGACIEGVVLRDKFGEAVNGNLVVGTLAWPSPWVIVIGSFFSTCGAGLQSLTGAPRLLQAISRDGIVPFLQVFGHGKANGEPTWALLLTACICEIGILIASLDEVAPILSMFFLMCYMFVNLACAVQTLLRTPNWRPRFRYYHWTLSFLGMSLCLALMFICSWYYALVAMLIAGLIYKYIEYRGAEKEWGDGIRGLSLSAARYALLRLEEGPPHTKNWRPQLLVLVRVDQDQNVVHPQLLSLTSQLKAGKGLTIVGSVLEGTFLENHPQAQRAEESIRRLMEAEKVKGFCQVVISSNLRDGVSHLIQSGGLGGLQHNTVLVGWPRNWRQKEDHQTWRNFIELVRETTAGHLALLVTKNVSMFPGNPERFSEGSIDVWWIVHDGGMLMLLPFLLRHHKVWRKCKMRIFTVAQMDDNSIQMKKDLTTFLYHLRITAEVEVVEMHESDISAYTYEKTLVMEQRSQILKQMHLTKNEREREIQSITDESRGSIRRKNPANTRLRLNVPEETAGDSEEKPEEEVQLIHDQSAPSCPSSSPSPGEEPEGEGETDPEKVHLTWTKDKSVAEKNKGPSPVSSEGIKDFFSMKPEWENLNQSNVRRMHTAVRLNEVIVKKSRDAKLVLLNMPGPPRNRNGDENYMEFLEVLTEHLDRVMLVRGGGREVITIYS

Row | Compound | normalised thallium flux (F/F0 slope) [1] | normalized thallium flux [2] | thallium flux rate (normalised fluorescence) [3] | raw Tl+ flux slope (below DMSO = inhibition, above = activation) [4] | thallium flux slope [5] | normalized thallium flux [6]
1 | Cc1ccc(C)c(NC(=S)NNC(=S)Nc2ccc(C(C)C)cc2)c1 | 0.0145 | 0.00979 (active) | 0.0112 (active) | 0.0152 (active) | 0.0121 | –
2 | O=C(CSc1ccc(-c2cccs2)nn1)Nc1ccccc1F | 0.00973 | 0.00689 | 0.00368 | 0.017 (active) | 0.0107 | –
3 | Cc1c(C(=O)NC(=S)NCc2cccnc2)oc2ccccc12 | 0.025 (active) | 0.0479 (active) | 0.028 (active) | 0.0308 (active) | 0.0284 (active) | –
4 | Fc1ccc(COc2cccc(-c3n[nH]c(=S)o3)c2)cc1 | 0.0171 | 0.101 (active) | 0.0348 (active) | 0.042 (active) | 0.0338 (active) | –
5 | O=C(N/N=C/c1ccc(Br)o1)c1cncc(Br)c1 | 0.0115 (active) | 0.0326 (active) | 0.0124 (active) | – | 0.0107 (active) | 0.0307
6 | O=C(CNCc1cccs1)Nc1cc(S(=O)(=O)N2CCCC2)ccc1Cl | 0.00507 | 0.00419 | – | 0.0155 (active) | 0.0101 | 0.0229 (active)
7 | O=C(c1cc(-c2ccc(O)cc2)on1)N1CCCc2ccccc21 | 0.00967 | 0.00639 | 0.00346 | 0.0175 (active) | 0.0111 | –
8 | CC1CCCCN1S(=O)(=O)c1ccc(C(=O)Nc2nnc(-c3cccs3)o2)cc1 (stereo not given) | 0.0106 | 0.0292 (active) | – | 0.0294 (active) | 0.0123 | 0.033
9 | Cc1cc(C)c2cc(CN(Cc3cccs3)Cc3nnnn3CC3CCCO3)c(=O)[nH]c2c1 (stereo not given) | 0.0146 | 0.0043 | 0.00572 (active) | 0.0137 (active) | 0.00821 | –
10 | COC(=O)c1sc(NC(=S)NC(=O)c2ccc(C)cc2)nc1C | 0.0256 (active) | 0.104 (active) | 0.0618 (active) | 0.0617 (active) | 0.0234 (active) | –
11 | COc1cc(OC)cc(C(=O)NCCSCc2ccco2)c1 | 0.00951 | 0.00654 | – | 0.0187 | 0.0101 | 0.0289
12 | O=C(Cc1csc(Nc2nc(=S)[nH]c3ccccc23)n1)NCCCN1CCN(c2cccc(Cl)c2)CC1 | 0.0134 (active) | 0.0417 (active) | – | 0.0417 (active) | 0.0172 (active) | 0.0374
